Records with an inconclusive call do not appear. Activity calls are given as the source filed them. Unless noted, the call rests on the fitted dose curve.
What was measured:
[1] = molecular target: Bile acid receptor (Homo sapiens) (UniProt Q96RI1); assay: qHTS assay for small molecule agonists of farnesoid X receptor signaling (AID 588527); details: HEK293T FXR-UAS-bla, beta-lactamase ratio, 16 h; activation: stronger effect = higher value;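 further: series mostly up to about 77 µM; 0% = vehicle basal and 100% = reference agonist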
Bile acid receptor (Homo sapiens), sequence (Q96RI1 whole entry, looked up): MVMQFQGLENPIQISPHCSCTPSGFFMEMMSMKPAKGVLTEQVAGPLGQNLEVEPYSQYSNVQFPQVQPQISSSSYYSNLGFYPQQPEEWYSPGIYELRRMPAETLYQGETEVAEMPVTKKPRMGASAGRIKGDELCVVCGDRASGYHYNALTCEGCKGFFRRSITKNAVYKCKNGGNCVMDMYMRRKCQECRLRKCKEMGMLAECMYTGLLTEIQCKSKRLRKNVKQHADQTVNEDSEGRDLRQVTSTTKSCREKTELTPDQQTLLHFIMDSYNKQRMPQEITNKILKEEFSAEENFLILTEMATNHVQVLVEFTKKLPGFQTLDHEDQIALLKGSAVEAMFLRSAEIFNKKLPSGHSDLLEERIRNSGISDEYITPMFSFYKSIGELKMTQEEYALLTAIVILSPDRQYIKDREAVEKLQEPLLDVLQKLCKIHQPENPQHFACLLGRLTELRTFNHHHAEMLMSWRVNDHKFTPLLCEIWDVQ
Summary of the method: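 FXR-UAS-bla HEK293T, 10% dialyzed FBS; cpds up to 92 uM titration, 16 h 37 C; CCF4 dye 2 h RT; fluorescence. Normalized to chenodeoxycholic acid 100 uM (100%) and DMSO (0%); Hill fit gives EC50, efficacy.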

[2] = molecular target: Bile acid receptor (Homo sapiens) (UniProt Q96RI1); assay: qHTS assay for small molecule antagonists of farnesoid X receptor signaling (AID 588526); further: potency means the concentration at half of the fitted maximal effect
Summary of the method: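 Antagonist mode: titrated compounds tested against chenodeoxycholic acid stimulation (normalized to 50 uM CDCA and DMSO) in GeneBLAzer HEK293T cells for 16 h. Beta-lactamase read by CCF4 fluorescence; IC50 from Hill fits.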

[3] = molecular target: Glucocorticoid receptor (Homo sapiens) (UniProt P04150); assay: qHTS assay for small molecule agonists of glucocorticoid receptor signaling (AID 588532; active means well fitted curve in the direction sought with a large enough effect in the signal ratio, with a control signal flat; the % refers to the signal ratio;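 further: 100% = dexamethasone at 0.1 µM and 0% = DMSO only wells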); details: HeLa MMTV-bla, beta-lactamase ratio, agonist, 18 h; activation: stronger effect = higher value, percent of dexamethasone control, DMSO zero
Glucocorticoid receptor (Homo sapiens), sequence (P04150 whole entry, looked up): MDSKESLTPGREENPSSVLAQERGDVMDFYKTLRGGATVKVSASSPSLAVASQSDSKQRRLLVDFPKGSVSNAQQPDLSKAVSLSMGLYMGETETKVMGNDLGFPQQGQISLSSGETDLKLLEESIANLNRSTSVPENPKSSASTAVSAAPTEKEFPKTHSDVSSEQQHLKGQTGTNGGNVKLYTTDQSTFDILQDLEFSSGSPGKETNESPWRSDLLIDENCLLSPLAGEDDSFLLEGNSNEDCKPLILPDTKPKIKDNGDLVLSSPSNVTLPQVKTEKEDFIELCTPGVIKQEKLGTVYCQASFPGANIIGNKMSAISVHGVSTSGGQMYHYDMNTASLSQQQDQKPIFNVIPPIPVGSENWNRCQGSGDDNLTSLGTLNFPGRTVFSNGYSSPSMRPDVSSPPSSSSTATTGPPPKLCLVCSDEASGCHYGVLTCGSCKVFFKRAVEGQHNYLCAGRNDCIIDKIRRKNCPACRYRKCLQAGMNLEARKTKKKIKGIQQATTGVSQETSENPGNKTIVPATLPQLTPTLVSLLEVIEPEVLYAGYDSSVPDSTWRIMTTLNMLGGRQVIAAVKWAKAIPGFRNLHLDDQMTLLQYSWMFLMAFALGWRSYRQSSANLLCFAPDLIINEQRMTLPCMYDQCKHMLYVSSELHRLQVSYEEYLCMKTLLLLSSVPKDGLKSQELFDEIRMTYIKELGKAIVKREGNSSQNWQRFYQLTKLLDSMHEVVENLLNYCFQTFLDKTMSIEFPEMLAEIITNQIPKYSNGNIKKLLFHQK
Summary of the method: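 HeLa GRE-bla reporter cells; 18 h compound exposure at 37 C; 2 h CCF4 loading at room temperature; fluorescence at 460 and 530 nm; EC50 by Hill equation.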

[4] = molecular target: Thyroid hormone receptor beta (Homo sapiens) (UniProt P10828); assay: qHTS assay for small molecule agonists of thyroid hormone receptor beta signaling (AID 588545);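 further: 0% = DMSO only and 100% = 10 nM T3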
Thyroid hormone receptor beta (Homo sapiens), sequence (P10828 whole entry, looked up): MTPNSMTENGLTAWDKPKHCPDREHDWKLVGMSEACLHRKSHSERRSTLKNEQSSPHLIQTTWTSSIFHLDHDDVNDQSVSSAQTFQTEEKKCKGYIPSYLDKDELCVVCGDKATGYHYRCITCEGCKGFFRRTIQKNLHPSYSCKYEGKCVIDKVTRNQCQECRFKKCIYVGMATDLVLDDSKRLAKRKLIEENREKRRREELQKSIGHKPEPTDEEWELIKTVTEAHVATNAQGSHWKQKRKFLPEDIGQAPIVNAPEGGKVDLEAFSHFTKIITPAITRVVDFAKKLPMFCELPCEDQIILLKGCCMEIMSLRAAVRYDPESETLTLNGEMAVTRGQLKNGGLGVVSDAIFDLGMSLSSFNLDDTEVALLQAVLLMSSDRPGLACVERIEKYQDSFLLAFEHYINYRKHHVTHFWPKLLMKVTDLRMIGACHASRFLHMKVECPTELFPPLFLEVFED
Summary of the method: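 Efficacy and EC50 values derive from Hill fits of qHTS titration data, normalized to 10 nM T3 and DMSO-only wells. HEK 293 reporter cells were stimulated for 18 hrs at 37 C, with beta-lactamase activity measured by CCF4 fluorescence.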

[5] = qHTS assay for small molecule antagonists of retinoid X receptor alpha signaling (AID 588546; active means well fitted inhibition curve with a large enough effect in the signal ratio, with a control signal flat, not every such curve was filed as active; the % refers to the signal ratio; further: potency means the concentration at half of the fitted maximal effect;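 on max response: cells stimulated with 9-cis-retinoic acid as agonist; on the % scale 0 is the no-effect control and ±100 the full control effect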); details: HEK293T RXRa-UAS-bla, beta-lactamase ratio, antagonist mode; measured here: W530 green channel, cytotoxicity proxy
Summary of the method: (§1)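 Beta-lactamase reporter inhibition, read as CCF4 fluorescence ratio (ex 405, em 460/530 nm) after 2 h at RT. HEK293T UAS-bla cells, 2500/well, were stimulated with 9-cis-RA at 500 or 100 nM final alongside test compound for 18 h at 37 C.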

[6] = molecular target: Retinoic acid receptor RXR-alpha (Homo sapiens) (UniProt P19793); assay: as above; details: HEK293T RXRa-UAS-bla, beta-lactamase ratio, antagonist mode
Retinoic acid receptor RXR-alpha (Homo sapiens), sequence (P19793 whole entry, looked up): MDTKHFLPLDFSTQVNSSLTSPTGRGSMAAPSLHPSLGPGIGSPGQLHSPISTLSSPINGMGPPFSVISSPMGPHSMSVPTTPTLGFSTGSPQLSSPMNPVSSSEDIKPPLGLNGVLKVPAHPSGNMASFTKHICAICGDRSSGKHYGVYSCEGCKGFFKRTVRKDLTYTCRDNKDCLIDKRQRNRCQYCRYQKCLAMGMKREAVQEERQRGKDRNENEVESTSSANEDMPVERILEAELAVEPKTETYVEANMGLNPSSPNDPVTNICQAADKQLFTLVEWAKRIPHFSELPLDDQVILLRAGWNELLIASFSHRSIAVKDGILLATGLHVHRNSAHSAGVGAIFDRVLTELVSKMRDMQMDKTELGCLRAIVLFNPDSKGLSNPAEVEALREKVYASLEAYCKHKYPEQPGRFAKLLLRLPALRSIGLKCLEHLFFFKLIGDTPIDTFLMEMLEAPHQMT
Summary of the method: as §1

[7] = qHTS assay for small molecule agonists of the antioxidant response element (ARE) signaling pathway (AID 651741; active means well fitted activation curve with a large enough effect in the signal ratio; the % refers to the signal ratio; further: potency means the concentration at half of the fitted maximal effect)
Summary of the method: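 CellSensor ARE-bla HepG2 cells (2,000/well) carrying ARE-driven beta-lactamase, exposed 16 h at 37 C. LiveBLAzer B/G FRET substrate added for 2 h at room temperature; fluorescence intensity read.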

[8] = qHTS assay for small molecule activators of the p53 signaling pathway (AID 651743; active means well fitted activation curve with a large enough effect in the signal ratio, not every such curve was filed as active; the % refers to the signal ratio; further: series mostly up to about 92 µM; % of control where 0% means no effect); details: HCT-116 p53RE-bla, beta-lactamase FRET ratio, 16 h; activation: stronger effect = higher value
Summary of the method: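 p53RE-bla HCT-116 cells carrying a beta-lactamase reporter under p53 response elements were exposed to compounds for 16 hours at 37 C. Reporter activity read as fluorescence after 2 hours at room temperature with LiveBLAzer B/G FRET substrate.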

[9] = qHTS assay for environmental chemicals that activate the Aryl hydrocarbon Receptor (AhR) signaling pathway (AID 651777; active means well fitted curve in the direction sought with a large enough effect; an effect the other way counts as inactive or inconclusive; further: % of control where 0% means no effect; nearly all actives have a fitted effect of over 15% in size); details: 1A2-DRE human hepatoma cells, luciferase, 24 h; activation: stronger effect = higher value
Summary of the method: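 Stable CYP1A2 promoter/DRE-luciferase human hepatoma line treated 24 hr; One-Glo luminescence, 30 min RT.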

[10] = qHTS assay for small molecule agonists of the antioxidant response element (ARE) signaling pathway measured by Nrf2-dependant transcriptional activity (AID 720636; active means well fitted curve in the direction sought with a large enough effect in the repeat runs; an effect the other way counts as inactive or inconclusive;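 further: HepG2 cells with an ARE-driven luciferase reporter; % of control where 0% means no effect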)
Summary of the method: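 Reporter gene assay, HepG2 ARE-luc: 16 hr compound, 37 C, 5% CO2; read-out luciferase luminescence.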

[11] = qHTS assay for cell viability of HEK293 cells (AID 743288; active means well fitted curve in the direction sought with a large enough effect; an effect the other way counts as inactive or inconclusive; further: nearly all actives have a fitted effect of over 50% in size; further: potency means the concentration at half of the fitted maximal effect; on max response: on the % scale 0 is the no-effect control and ±100 the full control effect); details: ATP luminescence (CellTiter-Glo), 18 h; max response: stronger effect = lower value
Summary of the method: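 Environmental chemicals tested in qHTS format against parental HEK293 cells; 18 h treatment, 37 C; read-out ATP luminescence (CellTiter-Glo), 30 min RT development.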

[12] = qHTS assay for cell viability of the p53RE-bla HCT-116 cell line (AID 743292; active means well fitted curve in the direction sought with a large enough effect; an effect the other way counts as inactive or inconclusive; further: on the % scale 0 is the no-effect control and ±100 the full control effect; nearly all actives have a fitted effect of over 55% in size)
Summary of the method: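 Readout: CellTiter-Glo luminescence after 30 min RT. Treatment: compounds in DMSO, 16 h, 37 C. Cells: CellSensor p53RE-bla HCT-116, 4,000/well, preincubated 5 h.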

[13] = molecular target: Nuclear receptor subfamily 1 group I member 2 (Rattus norvegicus) (UniProt Q9R1A7); assay: qHTS assay for small molecule activators of the rat pregnane X receptor (rPXR) signaling pathway (AID 651751; call rule not given here; further: 0% is about no effect); details: rPXR reporter cells, luciferase (One-Glo), 24 h
Nuclear receptor subfamily 1 group I member 2 (Rattus norvegicus), sequence (Q9R1A7 whole entry, looked up): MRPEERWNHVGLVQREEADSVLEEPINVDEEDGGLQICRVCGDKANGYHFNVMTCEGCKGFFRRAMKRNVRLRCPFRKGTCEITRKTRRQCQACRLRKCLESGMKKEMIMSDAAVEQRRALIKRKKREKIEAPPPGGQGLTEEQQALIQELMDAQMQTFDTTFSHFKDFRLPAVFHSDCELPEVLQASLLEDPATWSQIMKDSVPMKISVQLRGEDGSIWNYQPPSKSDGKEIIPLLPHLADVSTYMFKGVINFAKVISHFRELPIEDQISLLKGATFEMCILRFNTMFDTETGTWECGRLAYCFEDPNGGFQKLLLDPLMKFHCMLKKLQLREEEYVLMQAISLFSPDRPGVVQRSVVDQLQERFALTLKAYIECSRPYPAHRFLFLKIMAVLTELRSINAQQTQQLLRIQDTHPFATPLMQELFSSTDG

[14] = qHTS assay for small molecule activators of the human pregnane X receptor (PXR) signaling pathway (AID 720659; call rule not given here; further: 0% is about no effect)
[15] = molecular target: Peroxisome proliferator-activated receptor delta (Homo sapiens) (UniProt Q03181); assay: qHTS assay for small molecule agonists of peroxisome proliferator-activated receptor delta signaling (AID 588534);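 further: 0% = DMSO basal wells and 100% = positive control agonist at 10 µM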
Peroxisome proliferator-activated receptor delta (Homo sapiens), sequence (Q03181 whole entry, looked up): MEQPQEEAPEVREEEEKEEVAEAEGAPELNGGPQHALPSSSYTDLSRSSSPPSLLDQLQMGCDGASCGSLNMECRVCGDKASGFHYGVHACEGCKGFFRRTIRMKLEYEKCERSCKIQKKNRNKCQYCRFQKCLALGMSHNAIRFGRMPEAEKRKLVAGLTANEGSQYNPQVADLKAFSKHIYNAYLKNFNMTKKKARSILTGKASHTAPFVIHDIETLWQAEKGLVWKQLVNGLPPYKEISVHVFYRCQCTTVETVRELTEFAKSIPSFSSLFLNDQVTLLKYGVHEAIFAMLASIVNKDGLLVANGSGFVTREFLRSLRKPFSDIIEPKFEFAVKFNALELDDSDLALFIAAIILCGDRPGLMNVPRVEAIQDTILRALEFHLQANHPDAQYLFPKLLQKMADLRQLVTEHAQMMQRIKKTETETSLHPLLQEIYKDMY
Summary of the method: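 Cells carrying a PPAR-delta beta-lactamase reporter were treated with compounds for 18 h at 37 °C in agonist mode. CCF4 fluorescence was read after 2 h; EC50 and efficacy from Hill fits.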

[16] = qHTS assay for small molecule antagonists of peroxisome proliferator-activated receptor delta signaling (AID 588535; active means well fitted inhibition curve with a large enough effect in the signal ratio, with a control signal flat, not every such curve was filed as active; the % refers to the signal ratio;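 on max response: cells co-treated with a PPAR-delta agonist as stimulator during compound exposure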); details: HEK293T PPARd-UAS-bla, beta-lactamase FRET ratio, 18 h; 460 nm channel
Summary of the method: (§2)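 Antagonist-mode beta-lactamase reporter (GeneBLAzer PPAR-delta-UAS-bla) in HEK293T cells, 2% charcoal/dextran FBS, 4000 cells/well. Compound titrations, 18 h at 37 C; CCF4 ratio read, IC50 and efficacy from Hill fits.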

[17] = molecular target: Peroxisome proliferator-activated receptor delta (Homo sapiens) (UniProt Q03181); assay: as above
Summary of the method: as §2

[18] = molecular target: Peroxisome proliferator-activated receptor alpha (Homo sapiens) (UniProt Q07869); assay: qHTS assay for small molecule agonists of the peroxisome proliferator-activated receptor alpha (PPARalpha) signaling pathway (AID 651778; active means well fitted curve in the direction sought with a large enough effect; an effect the other way counts as inactive or inconclusive; further: % of control where 0% means no effect); details: PathHunter PPARalpha complementation, chemiluminescence, 6 h; max response: stronger effect = higher value
Peroxisome proliferator-activated receptor alpha (Homo sapiens), sequence (Q07869 whole entry, looked up, the tested form may be a part): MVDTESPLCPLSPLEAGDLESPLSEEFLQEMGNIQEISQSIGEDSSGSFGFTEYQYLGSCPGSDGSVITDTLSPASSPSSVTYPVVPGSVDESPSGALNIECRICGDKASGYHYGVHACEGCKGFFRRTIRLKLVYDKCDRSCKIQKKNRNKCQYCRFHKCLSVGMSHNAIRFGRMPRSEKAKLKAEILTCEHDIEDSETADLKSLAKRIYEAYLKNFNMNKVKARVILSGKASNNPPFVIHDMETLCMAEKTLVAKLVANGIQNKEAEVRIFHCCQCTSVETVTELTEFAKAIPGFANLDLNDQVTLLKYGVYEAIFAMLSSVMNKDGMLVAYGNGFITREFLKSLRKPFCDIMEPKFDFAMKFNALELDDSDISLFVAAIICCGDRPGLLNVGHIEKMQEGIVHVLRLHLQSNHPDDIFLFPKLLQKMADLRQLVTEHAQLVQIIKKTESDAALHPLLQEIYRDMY
Summary of the method: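 Enzyme-fragment complementation assay in which ligand-bound PPARalpha translocates and forms an active enzyme that generates chemiluminescence. Cells were plated overnight, exposed to compound for 6 hr at 37 C, and then given detection reagent for 60 min at room temperature.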

[19] = qHTS assay for small molecule agonists of the antioxidant response element (ARE) signaling pathway measured by Nrf2-dependant transcriptional activity - cell viability counter screen (AID 720653; active means well fitted curve in the direction sought with a large enough effect in the repeat runs; an effect the other way counts as inactive or inconclusive; further: potency means the concentration at half of the fitted maximal effect); details: ARE-bla HepG2 viability, CellTiter-Glo ATP luminescence, 16 h; max response: stronger effect = lower value
Summary of the method: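 ARE-bla HepG2 cells treated with compounds for 16 h at 37C; this counter screen measures viability as intracellular ATP by CellTiter-Glo luminescence after 30 min at room temperature.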

[20] = molecular target: Glucocorticoid receptor (Homo sapiens) (UniProt P04150); assay: qHTS assay for small molecule antagonists of glucocorticoid receptor signaling (AID 588533; active means well fitted inhibition curve with a large enough effect in the signal ratio, with a control signal flat, not every such curve was filed as active; the % refers to the signal ratio;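 further: cells stimulated with 2 nM dexamethasone as agonist; on the % scale 0 is the no-effect control and ±100 the full control effect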)
Summary of the method: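 Antagonist-mode qHTS: compound titrations added to GRE-bla HeLa cells, then dexamethasone 2 nM final; 18 h, 37 C. CCF4 FRET fluorescence normalized to dexamethasone and DMSO; IC50 from Hill fit.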

[21] = molecular target: Peroxisome proliferator-activated receptor gamma (Homo sapiens) (UniProt P37231); assay: qHTS assay for small molecule agonists of peroxisome proliferator-activated receptor gamma signaling (AID 588536; active means well fitted curve in the direction sought with a large enough effect in the signal ratio, with a control signal flat, not every such curve was filed as active; the % refers to the signal ratio;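 further: 0% = DMSO basal wells and 100% = rosiglitazone at 2 µM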)
Peroxisome proliferator-activated receptor gamma (Homo sapiens), sequence (P37231 whole entry, looked up): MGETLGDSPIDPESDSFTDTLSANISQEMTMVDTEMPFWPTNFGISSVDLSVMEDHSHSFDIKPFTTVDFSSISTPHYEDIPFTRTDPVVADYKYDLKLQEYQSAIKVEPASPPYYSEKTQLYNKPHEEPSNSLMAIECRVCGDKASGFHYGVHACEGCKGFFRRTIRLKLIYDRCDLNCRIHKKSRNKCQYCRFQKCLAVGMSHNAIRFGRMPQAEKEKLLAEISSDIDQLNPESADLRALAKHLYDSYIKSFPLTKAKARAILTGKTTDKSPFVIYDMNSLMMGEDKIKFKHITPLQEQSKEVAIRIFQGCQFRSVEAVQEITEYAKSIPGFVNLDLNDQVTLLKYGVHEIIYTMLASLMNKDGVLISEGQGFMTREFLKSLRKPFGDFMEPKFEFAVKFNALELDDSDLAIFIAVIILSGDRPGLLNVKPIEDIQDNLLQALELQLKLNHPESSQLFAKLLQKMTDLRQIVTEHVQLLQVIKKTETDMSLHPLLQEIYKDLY
Summary of the method: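 PPAR-gamma-UAS-bla HEK293 cells in medium with 1% charcoal/dextran-treated FBS were exposed to compounds for 16 h at 37 C. Beta-lactamase activity was read with CCF4 substrate (405 nm excitation, 460/530 nm emission).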

[22] = molecular target: Peroxisome proliferator-activated receptor gamma (Homo sapiens) (UniProt P37231); assay: qHTS assay for small molecule antagonists of peroxisome proliferator-activated receptor gamma signaling (AID 588537; active means well fitted inhibition curve with a large enough effect in the signal ratio, with a control signal flat, not every such curve was filed as active; the % refers to the signal ratio;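 further: reporter cells co-stimulated with 50 nM rosiglitazone agonist during compound treatment; % of control where 0% means no effect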)
Summary of the method: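 PPARγ-UAS-bla HEK293 cells (3000/well) in 1% charcoal/dextran-stripped FBS are treated with compound, then stimulated with 50 nM rosiglitazone for 16 h at 37 °C. Read-out is CCF4 β-lactamase fluorescence after 2 h at RT. IC50 comes from Hill fits normalised to rosiglitazone and DMSO.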

[23] = molecular target: Vitamin D3 receptor (Homo sapiens) (UniProt P11473); assay: qHTS assay for small molecule agonists of vitamin D receptor signaling (AID 588543);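 further: 0% = DMSO basal and 100% = reference agonist control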
Vitamin D3 receptor (Homo sapiens), sequence (P11473 whole entry, looked up): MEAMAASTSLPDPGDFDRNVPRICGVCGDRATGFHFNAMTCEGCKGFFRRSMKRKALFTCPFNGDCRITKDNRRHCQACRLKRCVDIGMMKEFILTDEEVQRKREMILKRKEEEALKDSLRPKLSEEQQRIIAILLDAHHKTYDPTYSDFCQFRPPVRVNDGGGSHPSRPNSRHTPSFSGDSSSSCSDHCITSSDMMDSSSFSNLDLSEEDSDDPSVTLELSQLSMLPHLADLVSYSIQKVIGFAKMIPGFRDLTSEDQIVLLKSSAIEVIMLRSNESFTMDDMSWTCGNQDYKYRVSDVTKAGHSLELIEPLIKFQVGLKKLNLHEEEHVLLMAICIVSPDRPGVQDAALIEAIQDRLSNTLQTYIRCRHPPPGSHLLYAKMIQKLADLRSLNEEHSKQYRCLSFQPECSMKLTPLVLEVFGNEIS
Summary of the method: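 β-lactamase reporter, VDR-UAS-bla HEK293T, agonist mode. Cells plated 5 h at 37 °C, compound titration 16 h at 37 °C, CCF4 dye 2 h RT, ratio 460/530 nm. Hill fit → EC50, efficacy vs 50 nM 1α,25-(OH)2D3.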

[24] = qHTS assay for small molecule agonists of retinoid X receptor alpha signaling (AID 588544); details: HEK293T RXRa-UAS-bla, beta-lactamase reporter, 18 h; 530 nm emission;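 on activation: 0% = DMSO basal wells and 100% = reference agonist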
[25] = molecular target: Retinoic acid receptor RXR-alpha (Homo sapiens) (UniProt P19793); assay: as above
[26] = molecular target: Thyroid hormone receptor beta (Homo sapiens) (UniProt P10828); assay: qHTS assay for small molecule antagonists of thyroid hormone receptor beta signaling (AID 588547; active means well fitted inhibition curve with a large enough effect in the signal ratio, with a control signal flat, not every such curve was filed as active; the % refers to the signal ratio;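 further: cells stimulated with 0.4 nM T3 agonist during compound exposure; series mostly up to about 77 µM; on the % scale 0 is the no-effect control and ±100 the full control effect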); details: TR-UAS-bla HEK293, beta-lactamase ratio, antagonist mode, 18 h
Summary of the method: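 TR-UAS-bla GripTite HEK293 cells in 2% charcoal/dextran FBS medium; compounds 0.59 nM to 92 uM with T3 at 0.4nM final, 18 h at 37 C. Beta-lactamase read by CCF4 fluorescence (460/530 nm); Hill fits gave IC50 and efficacy.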

[27] = qHTS assay for small molecule activators of the nuclear factor-kappa B (NF-kB) signaling pathway (AID 651749; active means well fitted activation curve with a large enough effect in the signal ratio; the % refers to the signal ratio; further: series mostly up to about 77 µM; % of control where 0% means no effect); details: NF-kB-bla ME-180 cells, beta-lactamase FRET ratio, 16 h; activation: stronger effect = higher value
Summary of the method: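 NF-kB-bla ME-180 cells carrying a beta-lactamase reporter under an NF-kB response element, 2,000 cells/well, exposed to compound for 16 hr at 37C; FRET-based beta-lactamase fluorescence read-out of pathway activation.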

N=C1C=CC(=C(c2ccc(N)cc2)c2ccc(N)cc2)C=C1
inactive: activation [1] 3.86%

NC1=NC(S)C2N=CN=C2N1 (configuration not stated)
inactive: activation [1] 2.34%

CC1COC(Cn2cncn2)(c2ccc(Oc3ccc(Cl)cc3)cc2Cl)O1 (configuration not stated)
active: Potency [2] 44.7 µM | Potency [6] 39.8 µM | Potency [7] 15.4 µM
9.03%: max response [5]
inactive: activation [1] 3.21% | activation [3] -11.8% | Potency [4] | activation [8] 12.1% | activation [9] 14.3% | Potency [10] | max response [11] -29.8% | Potency [12] | max response [13] -12.8% | outcome [14]

CCCCCCCCOc1ccc(C(=O)O)cc1
inactive: activation [1] 11.7%

c1ccc2cc3ccccc3cc2c1
inactive: activation [1] -1.8%

Cl[Si](Cl)(c1ccccc1)c1ccccc1
inactive: activation [1] 3.41%

O=c1oc2cc(O)ccc2c2oc3cc(O)ccc3c12
inactive: activation [1] 8.73%

Cc1cccc2ccccc12
inactive: activation [1] -0.539%

CCCOC(=O)c1cc(O)c(O)c(O)c1
inactive: activation [1] -0.748%

CCOP(=O)(OCC)Oc1cc(C)nc(C(C)C)n1
13.6%: max response [5]
22.9%: max response [16]
inactive: Potency [2] | activation [3] 20.3% | outcome [15] | Potency [17] | Potency [4] | max response [6] 18.7% | activation [8] -7.84% | activation [9] -0.423% | max response [18] -1.71% | Potency [10] | max response [19] 16.1% | max response [11] 7.77% | max response [13] -12.9% | outcome [14]

COc1ccc(OC)c(OC)c1
inactive: activation [1] 0.0379%

O=C(O)CNC(=O)c1ccc([N+](=O)[O-])cc1
inactive: activation [1] 1.14%

O=[N+]([O-])c1cc(C(F)(F)F)c(Cl)c([N+](=O)[O-])c1Nc1ncc(C(F)(F)F)cc1Cl
inactive: activation [1] 2.48% | outcome [15] | max response [18] -9.03% | outcome [14]
active: Potency [2] 25.1 µM | Potency [19] 35.5 µM | Potency [11] 35.5 µM

CC1COCc2cc3c(cc21)C(C)(C)C(C)C3(C)C (configuration not stated)
inactive: activation [1] 0.585%

CN1COCN(Cc2cnc(Cl)s2)/C1=N\[N+](=O)[O-]
-72.6%: max response [16]
-27.5%: max response [24]
-4.43%: max response [5]
inactive: Potency [2] | activation [3] -3.49% | Potency [20] | outcome [15] | Potency [17] | Potency [21] | Potency [22] | outcome [23] | Potency [25] | max response [6] 2.74% | activity change % (negative = inhibition) [26] -19.4% | activation [8] -3.46% | activation [27] 0.219% | activation [9] -0.335% | max response [18] -1.32% | Potency [10] | max response [19] -21.4% | max response [11] -0.262% | Potency [12] | max response [13] -0.267% | outcome [14]

Source: PubChem BioAssay (NCATS)
